Sampled rows, rich in hits. Any-hit rate of the full collection: about 5.4%.
PP1 inh = blocks human PP1-alpha phosphatase, a PP5 counter-screen; P62136; purified PP1alpha, OMFP fluorescence; inhibition, % at 6.7 µM; actives 0.9% (n = 320,000); AID 2235;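 active means inhibition above the mean inhibition of all tested compounds plus 3 SD, computed separately for each screening campaign, cut at about 15% in these data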
PP5 inh = inhibitors of human protein phosphatase 5 (PP5); purified PP5c, OMFP substrate fluorescence; inhibition, % at 6.7 µM; actives 0.18% (n = 320,000);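 active means inhibition above the campaign's mean inhibition across all tested compounds plus 3 SD, cut at about 9.5% in these data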;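 further: 0% = DMSO only and 100% = 100 µM cantharidin control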
Target sequence (P53041 whole entry, looked up): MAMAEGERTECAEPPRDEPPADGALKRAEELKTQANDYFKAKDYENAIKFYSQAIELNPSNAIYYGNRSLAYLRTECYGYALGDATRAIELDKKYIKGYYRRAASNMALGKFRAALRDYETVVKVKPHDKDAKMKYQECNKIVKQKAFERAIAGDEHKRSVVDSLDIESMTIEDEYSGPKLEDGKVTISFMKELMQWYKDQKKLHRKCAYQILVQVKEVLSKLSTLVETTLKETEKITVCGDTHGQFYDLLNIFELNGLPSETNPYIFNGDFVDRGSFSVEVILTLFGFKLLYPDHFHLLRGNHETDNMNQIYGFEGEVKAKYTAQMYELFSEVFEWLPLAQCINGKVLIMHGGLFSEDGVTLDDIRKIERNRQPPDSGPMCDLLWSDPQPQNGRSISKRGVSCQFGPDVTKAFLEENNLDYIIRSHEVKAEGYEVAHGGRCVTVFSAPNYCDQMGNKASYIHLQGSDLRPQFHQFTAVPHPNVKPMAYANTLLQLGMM
ALR inh = human ALR oxidase inhibition via reduced H2O2; purified ALR, DTT oxidation, H2O2 HRP-luminol luminescence; inhibition, % (test concentration not listed); actives 3.8% (n = 290,000);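 active means mean replicate inhibition above about 79%, with every replicate also reaching it, limit read from the data; inconclusive means only one of the two criteria met; inactive means mean below limit and not every replicate reaching it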
Calb FLC = affects C. albicans growth with fluconazole; C. albicans CaCi-2 (fluconazole-resistant clinical isolate) + fluconazole, Alamar Blue growth, 48 h; growth inhibition, % (concentration not given with the values); actives 0.57% (n = 300,000); AID 1979;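 active means growth inhibition above about 58% in most replicates, limit read from the data, passing the limit was not always enough; inconclusive means exactly half the replicates above a set limit; inactive means most replicates below a set limit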;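 further: all wells also contain fluconazole at 8 µg/ml as a sub-toxic cotreatment; 0% = median of DMSO wells and 100% = median of geldanamycin control wells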
CSC inhib = cancer stem cell inhibition | actives 1.1% (n = 300,000) | inhibition, % at 7.5 µM | cancer stem cell-like cells viability, luminescence; in the data active means inhibition above about 75%; inconclusive means no clear call, values can overlap the other calls; tested in HMLE shEcad cells
An asterisk follows results filed as active.

O=C(O)CC/C(=C\c1cc([N+](=O)[O-])ccc1Cl)c1nc2ccccc2s1 was read as PP1 inh 2, PP5 inh -2, ALR inh 96*, Calb FLC 47 and CSC inhib 4.
Screening Nc1nc(-c2ccccc2Br)cs1 returned PP1 inh 2, PP5 inh 0, ALR inh 98*, Calb FLC -9 and CSC inhib 11.
Screening Cc1cc(N/N=C/c2ccccc2O)nc(-c2ccccc2O)n1 returned PP1 inh -12, PP5 inh 7, ALR inh 0, Calb FLC 4 and CSC inhib 54.
Screening FC(F)(F)c1cnc(NNC(=S)Nc2ccccc2Cl)c(Cl)c1 returned PP1 inh -2, PP5 inh 0, ALR inh 97*, Calb FLC inconclusive and CSC inhib 49.
Screening Cc1cccc2nc3c(nc12)CCCC3 returned PP1 inh -4, PP5 inh -1 and Calb FLC -3.
COC(=O)Oc1ccc(/C=N/NC(=O)CSCc2ccccc2Br)cc1OC was read as PP1 inh 4, PP5 inh 4, ALR inh 99*, Calb FLC -2 and CSC inhib 2.
For Cc1ccc(C)c(N2CCN(c3ccc([N+](=O)[O-])cn3)CC2)c1 the results were PP1 inh -2, PP5 inh 0, ALR inh -5, Calb FLC -9 and CSC inhib 21.
CCC(c1nnnn1C1CCCC1)N1CCN(c2ccccc2)CC1 (centres undefined) was read as PP1 inh 2, PP5 inh -1, ALR inh 99*, Calb FLC -16 and CSC inhib -2.
Screening O=C1NC(=O)/C(=C/c2ccc(O)cc2)S1 returned PP1 inh -2, PP5 inh 3, ALR inh 99*, Calb FLC -20 and CSC inhib -4.
`CCC(=O)OCC(=O)Nc1ccc([N+](=O)[O-])cc1OC` gave PP1 inh 4, PP5 inh 0, ALR inh -8, Calb FLC -6 and CSC inhib 22.
For c1ccc(CSc2n[nH]c(-c3ccco3)n2)cc1 the results were PP1 inh 0, PP5 inh 2, ALR inh 70, Calb FLC -7 and CSC inhib 5.
CC(CNS(=O)(=O)c1ccccc1)(c1ccccc1)N1CCCCC1 (centres undefined) was read as PP1 inh -4, PP5 inh -1, Calb FLC 0 and CSC inhib 6.
Screening Cc1ccccc1-c1nnc(NC(=O)CSc2nc3ccccc3s2)s1 returned PP1 inh 17*, PP5 inh 3, ALR inh -1, Calb FLC 15 and CSC inhib 7.
For CCOC(=O)C(=O)NNc1ccccc1OC the results were PP1 inh -4, PP5 inh 0, ALR inh 99*, Calb FLC -21 and CSC inhib -5.
Screening COc1ccc(NC(=O)C(CCCCNC(=O)OC(C)(C)C)NC(=O)OCc2ccccc2)cc1 (centres undefined) returned PP1 inh 2, PP5 inh 6, ALR inh 0, Calb FLC 1 and CSC inhib 7.
Screening O=C(OCC(=O)N1c2ccccc2Sc2ccccc21)c1cccnc1 returned PP1 inh -10, PP5 inh -2, ALR inh 28, Calb FLC -5 and CSC inhib 11.
`Cc1nonc1C1CCCN1C(=O)c1cc(COc2ccc(F)cc2F)on1` (centres undefined) gave PP1 inh -4, PP5 inh 0, ALR inh -8, Calb FLC inconclusive and CSC inhib -11.
For Cc1ccc(-n2c(-c3cccnc3)n[nH]c2=S)c(C)c1 the results were PP1 inh -3, PP5 inh 2, ALR inh 84*, Calb FLC 40 and CSC inhib 11.
`O=C(Nc1cccc(C(F)(F)F)c1)c1cccnc1N1CCOCC1` gave PP1 inh -1, PP5 inh 1, ALR inh 3, Calb FLC 0 and CSC inhib 1.
For COC(=O)Cn1c(=O)n(CCc2ccccc2)c(=O)c2c3c(sc21)CCCC3 the results were PP1 inh -3, PP5 inh 3, ALR inh -6, Calb FLC inconclusive and CSC inhib -1.
Screening O=C(Nc1cc(F)cc(F)c1)c1ccc(NCCCN2CCCCCC2)c([N+](=O)[O-])c1 returned PP1 inh -3, PP5 inh -1, ALR inh -4, Calb FLC 98* and CSC inhib 44.
For CC(C)C[C@H]1CN=C(Nc2ccccc2)N1CCC(C)c1ccccc1 (some centres undefined) the results were PP1 inh 3, PP5 inh 1 and CSC inhib 18.
For CN=c1scc(-c2cccs2)n1/N=C/c1ccccc1O the results were PP1 inh 0, PP5 inh 2, ALR inh 87*, Calb FLC 1 and CSC inhib -8.
Screening CN(C)c1ccc(/C=N/NC(=O)CCCO)cc1 returned PP1 inh -1, PP5 inh 1, ALR inh 96*, Calb FLC -8 and CSC inhib 0.
For CCOC(=O)[C@H]1O[C@@H]1C(=O)N[C@@H](CC(C)C)C(=O)NCCC(C)C the results were PP1 inh 1, PP5 inh 0, ALR inh 86* and CSC inhib 1.
For CCCOC(=O)C(=O)NNc1ccccc1 the results were PP1 inh -1, PP5 inh 2, ALR inh 100*, Calb FLC -3 and CSC inhib inconclusive.
Screening CCOC(=O)c1sc(-c2ccc(Br)cc2)cc1N returned PP1 inh 1, PP5 inh 4, ALR inh -1, Calb FLC -26 and CSC inhib 11.
Screening CN=c1scc(C)n1/N=C/c1cc(Br)c(O)c(OC)c1 returned PP1 inh -1, PP5 inh 2, ALR inh 99*, Calb FLC 16 and CSC inhib -15.
O=c1nc(-c2ccccc2)c(-c2ccccc2)n[nH]1 was read as ALR inh 1, Calb FLC -4 and CSC inhib -7.
Screening O=C(CCC1CCCCC1)Nc1ccccc1O returned PP1 inh 1, PP5 inh 2, ALR inh 91*, Calb FLC -26 and CSC inhib 27.
`CCOc1ccc(NC(=O)CSc2nc3c(c(=O)n2C)SC(C)C3)cc1` (centres undefined) gave PP1 inh 0, PP5 inh 0, ALR inh 98* and CSC inhib -1.
For O=C(Nc1cc(S(=O)(=O)Nc2ccc(Cl)cc2)ccc1N1CCCCC1)c1ccc(F)cc1 the results were PP1 inh 6, PP5 inh 2, ALR inh -4, Calb FLC -2 and CSC inhib 90*.
Screening COCCn1c(SCC(=O)Nc2cccc(C)c2)nnc1C(C)C returned PP1 inh -4, PP5 inh -2, Calb FLC 3 and CSC inhib -3.

Screening results from PubChem BioAssay.
